Compound activity as filed in PubChem BioAssay.
Most compounds without a hit are left out; they make up all but 3.4% or so of the library.
PAX8 inh HTS = inhibitors of PAX8-driven TPO luciferase reporter, primary screen, RMG-I cells, single concentration. inhibition, % at 12.6 µM. SteadyGlo, 24 h. AID 652154, 2013. 360,000 compounds, 1.2% hits;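 active = mean replicate inhibition at least 60% with every replicate also reaching 60%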;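 note: luciferase light reporting Pax8 driven TPO promoter activity; plate controls were median of neutral control wells for no effect and mitoxantrone controls for full effect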
EWS-Fli inh = EWS/Fli-driven NR0B1 reporter inhibitors, primary screen, A673 cells, NR0B1 luciferase, luminescence, MLPCN library; 350,000 compounds, 0.67% hits; viability-normalised; inhibition, % at 12.6 µM;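 active = mean inhibition of at least 50% after viability correction, with every replicate also passing that limit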;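 note: firefly luciferase signal divided by Alamar Blue viability fluorescence both relative to DMSO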
SIRT5 block = SIRT5 desuccinylase inhibitors, primary screen, biochemical, fluorescence imaging, single point, set 5; NAD-dependent protein deacylase sirtuin-5, mitochondrial (Homo sapiens), Q9NXA8; Purified SirT5, succinyl-peptide AMC, trypsin-coupled fluorescence; inhibition, % at 15 µM; 330,000 compounds, 1.1% hits; AID 652115, 2013; in the data active = inhibition above about 15%
Target sequence (Q9NXA8 whole entry, looked up): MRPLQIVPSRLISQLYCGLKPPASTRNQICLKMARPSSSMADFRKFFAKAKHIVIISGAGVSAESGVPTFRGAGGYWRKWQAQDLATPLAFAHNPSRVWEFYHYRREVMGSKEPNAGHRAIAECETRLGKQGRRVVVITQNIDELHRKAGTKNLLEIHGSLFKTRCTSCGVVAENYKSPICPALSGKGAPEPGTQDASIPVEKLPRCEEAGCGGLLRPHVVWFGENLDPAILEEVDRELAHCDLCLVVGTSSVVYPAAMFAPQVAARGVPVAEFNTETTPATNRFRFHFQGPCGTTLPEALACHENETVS
LGR2 antag = inhibitors of bursicon-induced LGR2 CRE-luciferase signal, primary screen, cell-based, HEK293, CRE-luciferase reporter, bursicon stimulation. bursicon-stimulated, 4 h. inhibition, % at 9.99 µM. 380,000 compounds, 0.35% hits;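 active = drop in luminescence signal, shown as inhibition above about 50% in the replicate tests, limit read from the data, passing the limit was not always enough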;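 note: agonist challenge used bursicon conditioned medium at about half maximal strength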
PGC1a acetyl inh = inhibitors of PGC1a acetylation signal, primary screen, cell-based, U2OS, AlphaScreen, inhibitor mode. 350,000 compounds, 0.17% hits. AID 651687, 2012. AlphaScreen anti-acetyl-lysine; with virally co-expressed GCN5 acetyltransferase. inhibition, % at 15.6 µM;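 active = every replicate shows inhibition of at least 40%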;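 note: 0% = neutral control wells and 100% = positive control wells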
Ecoli rRNA inh = reduced GFP signal of wild-type E. coli, primary screen, bacterial rRNA inhibitor project, GFP/RFP fluorescence, OD600, single point; E. coli WT GFP vs humanized-ribosome RFP mutants, 24 h; active compounds read low; DMSO median 0, no signal -100; GFP signal change (wild-type ribosome), % (no concentration beside the values); 350,000 compounds, 1.6% hits; AID 720706, 2013;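 active = significant combined selectivity score with lowered wild-type GFP, culture density cut under 30%, mutant RFP and density less affected; inactive = any of these conditions unmet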
Active calls of the source: *; ? = inconclusive; / = no result given.

SMILES	PAX8 inh HTS	EWS-Fli inh	SIRT5 block	LGR2 antag	PGC1a acetyl inh	Ecoli rRNA inh
C[C@@H]1CCCCO[C@@H](CN(C)C(=O)NC2CCCCC2)[C@H](C)CN([C@@H](C)CO)C(=O)c2cc(NS(=O)(=O)c3cccs3)ccc2O1	2	15	0	16	6	-14
CCC(CC)C(=O)Nc1c(C(=O)N2CCN(c3ccccc3)CC2)oc2ccccc12	-18	/	13	-7	/	-30*
COc1ccc(-n2c(-c3ccccc3)nnc2-c2ccc(Cl)cc2)cc1	3	/	/	/	-10	/
Cc1cccn2c(=O)c(/C=C(\C#N)C(=O)NCc3ccco3)c(N3CCCCCC3)nc12	16	2	-5	-6	0	-30*
C[C@@H]1CN([C@H](C)CO)C(=O)c2cccc(NC(=O)c3nc4ccccc4s3)c2O[C@@H]1CN(C)C(=O)NC1CCCCC1	/	-7	34*	-20	2	-12
CCC(=O)N(C)C[C@@H]1Oc2ncc(-c3ccc(F)cc3)cc2C(=O)N([C@@H](C)CO)C[C@@H]1C	/	-5	24*	-7	5	3
C[C@@H]1CCCCO[C@@H](CN(C)S(=O)(=O)c2cccs2)[C@H](C)CN([C@H](C)CO)C(=O)c2cc(NC(=O)Nc3ccc(F)cc3)ccc2O1	31	6	17*	4	1	4
O=C1c2cccc3c([N+](=O)[O-])ccc(c23)C(=O)N1O	52	1	5	-46	/	40
C[C@@H]1CN([C@H](C)CO)S(=O)(=O)c2ccc(C#Cc3ccccc3F)cc2O[C@H]1CN(C)C(=O)Cc1ccccc1	?	10	0	11	4	0
COc1cc(C(=O)NCCN2CCN(C(=O)c3cc(OC)c(OC)c(OC)c3)CC2)cc(OC)c1OC	10	4	29*	-30	1	8
O=C(C[n+]1ccccc1)c1ccc(-c2ccccc2)cc1	12	-8	-1	-22	-4	-3
O=C(C[C@@H]1CC[C@H](NC(=O)CC2CC2)[C@@H](CO)O1)NCc1ccccc1	-7	5	-2	-11	2	0
CCCC#Cc1cnc2c(c1)C(=O)N([C@@H](C)CO)C[C@H](C)[C@@H](CN(C)Cc1ccncc1)O2	-34	-8	0	-4	-5	0
CCOc1ccc(C(=O)C(CCC(CN(C)C)C(=O)c2ccc(OCC)cc2)CN(C)C)cc1 (centres undefined)	112*	/	/	37	/	/
O=C(c1ccc([N+](=O)[O-])cc1)N(c1ccccn1)c1ccccn1	6	6	20*	-11	/	14
CN(C)/C=C1\Oc2ccc3ccccc3c2C1=O	16	-136	112*	29	-3	12
CN1CCN(C(=O)C2=C[C@H](C(C)(C)C)C[C@H](OCc3ccc(CO)cc3)O2)CC1	-25	1	3	/	-1	/
CCc1cc(-c2n[nH]c(CCC(=O)O)c2-c2nc3ccccc3n2C)c(O)cc1O	3	-44	9	6	-19	14
C[C@H]1CN([C@@H](C)CO)C(=O)Cc2cc(NC(=O)Nc3ccc(C(F)(F)F)cc3)ccc2O[C@@H]1CN(C)S(=O)(=O)c1ccccc1	15	-10	14	10	1	4
COCC#Cc1cnc2c(c1)C(=O)N([C@@H](C)CO)C[C@H](C)[C@H](CN(C)C(=O)Nc1ccccc1OC)O2	/	0	1	-9	-3	6
C[C@@H]1CN([C@H](C)CO)S(=O)(=O)c2ccc(C#CC3CCCC3)cc2O[C@H]1CN(C)C	14	27	101*	/	-52	1
COC(=O)C[C@H]1CC[C@@H]2[C@@H](COc3ccc(NC(=O)Nc4ccc(C)cc4)cc3C(=O)N2C)O1	6	-16	6	5	-6	-7
O=C(NCCc1ccc(Cl)cc1)C1CCC(=O)N(C2CCCCCC2)C1 (centres undefined)	7	/	25*	-18	-12	-6
CCCN(C)C[C@H]1Oc2ncc(C#CC3CC3)cc2C(=O)N([C@H](C)CO)C[C@@H]1C	/	14	/	-8	-13	/
Cc1ccc(S(=O)(=O)N2CCCC2)cc1C(=O)O	4	/	/	/	59*	/
SMILES	PAX8 inh HTS	EWS-Fli inh	SIRT5 block	LGR2 antag	PGC1a acetyl inh	Ecoli rRNA inh
CCCN1CCC(=O)N([C@H](CSc2ccccc2)CC(C)C)CC1	-146	-113	/	-22	2	-1
NC(=O)c1ccc(-c2c(-c3ccccc3)sc3ccccc23)cc1	9	13	29*	-2	/	11
O=C(CCS(=O)(=O)c1ccccc1)Nc1nc(-c2ccccn2)cs1	73*	13	-1	3	/	-15
Cc1cc(C)c2c(CN3CCOCC3)cc(=O)oc2c1	-3	-5	30*	-6	/	1
c1ccc(N=Nc2ccc3cccccc2-3)cc1	-94	-56	3	-118	1	-20*
CCS(=O)(=O)Nc1ccc2c(c1)C(=O)N(C)C[C@@H](OC)[C@H](C)CN(CCC(F)(F)F)[C@@H](C)CO2	-4	10	-3	-5	10	-2
CCC(=O)Nc1sc(Cc2ccc3c(c2)OCO3)c(C)c1C(N)=O	-18	3	-4	-10	0	-26*
COc1ccc2c3c([nH]c2c1)[C@@H](CO)N(C(=O)C1CCCC1)CC31CN(Cc2cccc(F)c2)C1	/	-6	/	8	6	-56
CN(C)/C=N/C1=C(C#N)C(c2cccs2)c2ccc3ccccc3c2O1 (centres undefined)	-4	54*	1	-65	/	-13
COCCC(=O)N1CCC(Oc2ccc(C(=O)N(C)C(C)c3ccon3)cc2)CC1 (centres undefined)	-2	/	-7	-7	-8	12
COc1ccc(NC(=O)Nc2ccc3c(c2)[C@@H]2C[C@@H](CC(=O)NCCc4ccccc4)O[C@H](CO)[C@@H]2O3)cc1	9	1	2	0	-3	-4
C[C@@H]1CCCCO[C@@H](CN(C)Cc2ccc(C(F)(F)F)cc2)[C@@H](C)CN([C@@H](C)CO)C(=O)c2cc(NS(=O)(=O)c3ccccc3)ccc2O1	94*	-15	13	13	-3	3
CO[C@@H]1CN(C)C(=O)c2ccc(NS(=O)(=O)c3ccccc3F)cc2OC[C@@H](C)NC[C@@H]1C	/	2	-1	-2	3	2
C[C@@H]1CN([C@@H](C)CO)C(=O)c2cc(-c3ccccc3F)cnc2O[C@@H]1CN(C)C(=O)NC1CCCC1	-5	-11	-5	-1	-15	-2
COc1ccc(NC(=O)Nc2ccc3c(c2)C(=O)N([C@@H](C)CO)C[C@@H](C)[C@@H](CN(C)Cc2ccc(C(F)(F)F)cc2)OCCCC[C@H](C)O3)cc1	72*	-1	4	8	-15	3
COC(=O)[C@@]12C[C@@H](CC(=O)N3CCN(C(=O)c4ccco4)CC3)C(=O)N(Cc3ccc4c(c3)OCO4)C1=CCC(C)(C)C2	-10	-1	-3	0	/	/
Cc1ccc(S(=O)(=O)Nc2ccc3c(c2)C(=O)N([C@@H](C)CO)C[C@H](C)[C@@H](CN(C)S(=O)(=O)c2ccc(Cl)cc2)OCCCC[C@@H](C)O3)cc1	57	10	/	16	-9	2
C[C@H]1COCc2cnnn2CC[C@H](Cc2ccccc2)C(=O)N1	/	/	/	/	/	7
CN(C)CC(=O)N1C[C@@H]2N[C@H](C1)C2c1ccc(/C=C/c2ccccc2)cc1 (some centres undefined)	-92	14	/	-20	-6	-2
